According to PubChem BioAssay (EPA / NIEHS):
Inconclusive results are not listed. Active and inactive are the calls of the source. Rule for the calls: active = hit-call score of the fitted dose curve at least 0.9, where 1 is the maximum; inconclusive = response in the unintended direction; inactive = score below 0.9.

Each compound was assayed against Retinoic acid receptor alpha (Homo sapiens) (UniProt P10276) (assay: ATG_RARa_TRANS: Attagene TRANS-FACTORIAL HepG2 Assay for human Retinoic Acid Receptor alpha (RARa) (AID 2283005);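 for AC50: potency for increased reporter signal meaning RARa activation over DMSO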).
Description: ATG_TRANS is a cell-based, multiplexed-readout assay that uses HepG2, a human liver cell line, with measurements taken at 24 hours after chemical dosing in a 24-well plate.ATG_RARa_TRANS is one of 30 assay component(s) measured or calculated from the ATG_TRANS assay. It is designed to make measurements of mRNA induction, a form of inducible reporter, as detected with fluorescence intensity signals by Reverse transcription polymerase chain reaction (RT-PCR) and Capillary electrophoresis technology.Data from the assay component ATG_RARa_TRANS was analyzed into 1 assay endpoint. This assay endpoint, ATG_RARa_TRANS, was analyzed in the positive analysis fitting direction relative to DMSO as the negative control and baseline of activity. Using a type of inducible reporter, measures of mRNA for gain-of-signal activity can be used to understand the reporter gene at the transcription factor-level as they relate to the gene RARA. Furthermore, this assay endpoint can be referred to as a primary readout, because this assay has produced multiple assay endpoints where this one serves a reporter gene function. To generalize the intended target to other relatable targets, this assay endpoint is annotated to the nuclear receptor intended target family, where the subfamily is non-steroidal.
Human liver HepG2 cells are transiently transfected with multiple reporter transcription units (MRTUs) in 6-well plates using FuGene 6 reagent (Roche; 3 ml FuGene/1 mg DNA). The MRTU constructs are regulated by a cis-regulating element (promoter). […] A major difference between the CIS and TRANS system is that in CIS activities of endogenous TFs are measured, whereas the TRANS assay evaluates changes in activities of exogenous, chimeric NR-Gal4 proteins. […] At the end of 24 hour incubation, total RNA was isolated using TriZol reagent (Invitrogen). The isolated RNA is then reverse-transcribed using oligo(dT) primer and Mo-MLV reverse transcriptase (Invitrogen) with DNAse I (Ambion) treatment for 30 min. The one-tenth of the produced cDNA was amplified by PCR using Taq DNA polymerase (Invitrogen) and two reporter sequence-specific primers. The PCR products were fluorescently labeled by primer extension with 6-arboxyfluorescein (6-FAM) 5'-labeled reporter sequence-specific primer (2 min at 95 C, 20 s at 68 C and 10 min at 72 C) and these products were digested with 5U of HpaI (New England Biolabs) for 2h at 37 C. The fragments were purified using Qiaquick PCR columns (Qiagen), analyzed on an ABI 3130xL genetic analyzer (Applied Biosystems) with peak positions identified by using a set of X-rhodamine (ROX)-labeled MapMarker1000 molecular weight standards (BioVentures). The raw capillary electrophoresis data was processed using Attagraph software (Attagene).

Chain of Retinoic acid receptor alpha (Homo sapiens) (P10276 whole entry, looked up): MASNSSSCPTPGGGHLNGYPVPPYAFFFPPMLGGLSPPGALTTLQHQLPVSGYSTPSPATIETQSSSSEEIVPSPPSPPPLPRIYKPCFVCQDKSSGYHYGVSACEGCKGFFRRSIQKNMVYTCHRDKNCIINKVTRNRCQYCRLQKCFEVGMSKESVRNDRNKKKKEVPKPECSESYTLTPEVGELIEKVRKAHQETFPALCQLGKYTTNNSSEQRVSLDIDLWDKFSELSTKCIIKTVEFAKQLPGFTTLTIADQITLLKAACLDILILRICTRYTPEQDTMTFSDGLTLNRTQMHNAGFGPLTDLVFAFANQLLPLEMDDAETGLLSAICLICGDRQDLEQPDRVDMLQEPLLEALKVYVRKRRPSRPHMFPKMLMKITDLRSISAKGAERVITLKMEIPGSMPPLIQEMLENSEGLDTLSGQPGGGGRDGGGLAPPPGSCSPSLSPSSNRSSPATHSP

Row | SMILES | outcome | AC50
1 | C(=CC=Nc1ccccc1)C=CNc1ccccc1 | inactive | 
2 | O=c1c2ccccc2oc2ccccc12 | inactive | 
3 | CCCCCCCCc1ccc(Nc2ccc(CCCCCCCC)cc2)cc1 | inactive | 
4 | COc1cc(C)ccc1C(C)C | inactive | 
5 | O=c1cc[nH]c(=S)[nH]1 | inactive | 
6 | CCCCCCCCC(=O)OCC | inactive | 
7 | OC1CCCC1 | inactive | 
8 | CCCCCCCCCCCCCCCC[N+](C)(C)CC |  | 17.8 µM (active)
9 | O=c1c2ccccc2nnn1CCl | inactive | 
10 | c1c[nH]cn1 | inactive | 
11 | C=C1C2CCC(C2)C1(C)C (stereo not given) | inactive | 
12 | Cc1ccc2oc(=O)ccc2c1 | inactive | 
13 | CCOc1nc(F)cc2nc(S(=O)(=O)Nc3c(Cl)cccc3C(=O)OC)nn12 | inactive | 
14 | O=S(=O)(O)c1cc(S(=O)(=O)O)c2ccc3c(S(=O)(=O)O)cc(S(=O)(=O)O)c4ccc1c2c43 | inactive | 
15 | Cc1cc(C)c(C(=O)O)c(C)c1 | inactive | 
16 | CCCCCC/C=C\CCCCCCCC(=O)O | inactive | 
17 | CC1=CC[C@H]2C[C@@H]1C2(C)C | inactive | 
18 | CCOC(=O)CC(C(C)=O)C(C)=O | inactive | 
19 | c1ccc(-c2ccccn2)nc1 | inactive | 
20 | CC(=O)OCc1ccco1 | inactive | 

Row | SMILES | outcome | AC50
21 | O=c1cc(-c2ccccc2)oc2ccccc12 | inactive | 
22 | CC(C)(Oc1ccc(C2CC2(Cl)Cl)cc1)C(=O)O (stereo not given) | inactive | 
23 | Nc1ccc(N)c(Cl)c1 | inactive | 
24 | C=COCCCC | inactive | 
25 | Cc1cnc(NC(=O)C2=C(O)c3ccccc3S(=O)(=O)N2C)s1 | inactive | 
26 | c1ccc2c(c1)ccc1ncccc12 |  | 13.4 µM (active)
27 | O=CN1CCCCC1 | inactive | 
28 | Clc1nc2ccccc2s1 | inactive | 
29 | CNC(=S)N(C)C | inactive | 
30 | NC(=O)C1CO1 (stereo not given) | inactive | 
31 | O=C1C=CC(=O)O1 | inactive | 
32 | CCCCOCCOC(=O)COc1nc(Cl)c(Cl)cc1Cl | inactive | 
33 | CC(=O)c1ccc[nH]1 | inactive | 
34 | O=c1n(CCO)c(=O)n(CCO)c(=O)n1CCO | inactive | 
35 | C=C(C)[C@H]1CC=C(C)CC1 | inactive | 
36 | Cc1ccccc1C | inactive | 
37 | CCCCCCCCCCCCCCCC[n+]1ccccc1 | inactive | 
38 | CCCCCCCCCCCSCC(=O)O | inactive | 
39 | CC(=O)NS(=O)(=O)c1ccc(N)cc1 | inactive | 
40 | Cn1c([N+](=O)[O-])cnc1COC(N)=O | inactive | 
